From PubChem
LYPLA1 counter – LYPLA1 inhibitors, primary screen, counter-screen for PME1 inhibitor project, biochemical, fluorescence polarization, FP-Rh probe ABPP | Acyl-protein thioesterase 1 (Homo sapiens), O75608 | recombinant LYPLA1 | inhibition, % at 5.9 µM | 320,000 compounds, 0.16% hits;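 active = inhibition above the mean of all tested compounds plus 3 SD, set per campaign, cut at about 14% in these data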;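 also: inhibitors block serine hydrolase probe labeling of LYPLA1 so polarization falls; 0% = enzyme with DMSO and 100% = wells lacking LYPLA1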
Target sequence (O75608 whole entry, looked up): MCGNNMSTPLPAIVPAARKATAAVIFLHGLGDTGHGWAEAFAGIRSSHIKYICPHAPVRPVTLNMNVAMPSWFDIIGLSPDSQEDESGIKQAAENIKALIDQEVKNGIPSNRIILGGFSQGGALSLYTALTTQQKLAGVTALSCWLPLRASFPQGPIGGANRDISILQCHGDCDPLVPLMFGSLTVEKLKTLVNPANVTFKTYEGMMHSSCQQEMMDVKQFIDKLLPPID
PAD4 inh – human PAD4 inhibitors, primary screen, biochemical, fluorescence polarization, 1536-well format; 330,000 compounds, 0.41% hits; AID 485272, 2010; recombinant PAD4, RCA probe fluorescence polarization; inhibition, % at 6.36 µM;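 active = percent inhibition above a cutoff equal to the mean of all tested compounds plus 3 SD, cut at about 15% in these data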;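 also: 0% = PAD4 with RCA probe and DMSO and 100% = probe without PAD4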
EBNA-1 inhibitor – EBNA-1 DNA-binding inhibitors, primary screen, biochemical, fluorescence polarization; inhibition, % at 14.8 µM; 300,000 compounds, 0.34% hits; in the data active = inhibition above about 28%
LYPLA2 counter – LYPLA2 inhibitors, primary screen, counter-screen for PME1 inhibitor project, biochemical, fluorescence polarization, FP-Rh probe ABPP; recombinant LYPLA2; inhibition, % at 5.9 µM; 320,000 compounds, 0.38% hits;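 active = inhibition above the screen-wide mean plus 3 SD, limit set per campaign, cut at about 26% in these data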;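 also: 0% = LYPLA2 with DMSO and 100% = wells lacking LYPLA2 enzyme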
Target sequence (O95372 whole entry, looked up): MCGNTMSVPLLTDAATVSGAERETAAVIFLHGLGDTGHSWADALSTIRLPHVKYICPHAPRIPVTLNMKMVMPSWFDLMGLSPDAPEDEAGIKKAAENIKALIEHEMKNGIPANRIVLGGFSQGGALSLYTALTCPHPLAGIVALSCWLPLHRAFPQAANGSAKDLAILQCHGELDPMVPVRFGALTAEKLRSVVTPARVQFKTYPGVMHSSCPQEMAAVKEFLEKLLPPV
ZTA DNA inh – counter-screen for EBNA-1 inhibitors: inhibitors of Epstein-Barr virus ZTA; P03206; ZTA-DNA binding, fluorescence polarization; inhibition, % at 11 µM; 320,000 compounds, 0.15% hits; AID 2234; in the data active = inhibition above about 33%
GSTO1 inh – inhibitors of recombinant GSTO1, primary screen, counter-screen for RBBP9 inhibitor project, biochemical, fluorescence polarization; Glutathione S-transferase omega-1 (Homo sapiens), P78417; activity-based probe fluorescence polarization; inhibition, % at 5.96 µM; 300,000 compounds, 1.1% hits;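 active = inhibition above the campaign mean inhibition plus 3 SD, cut at about 35% in these data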;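 also: 0% = GSTO1-1 with DMSO and 100% = wells lacking GSTO1-1 enzyme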
LYPLA2 conf – LYPLA2 inhibitors, retest, confirmation, counter-screen for PME1 inhibitor project, biochemical, fluorescence polarization, FP-Rh probe ABPP; shares compounds with LYPLA2 counter; recombinant LYPLA2; inhibition, % at 5.9 µM; 1,100 compounds, 72% hits; AID 2232, 2010;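 active = mean inhibition across replicates above the hit cutoff set in the primary screen, cut at about 26% in these data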;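 also: blocked labeling of the enzyme by serine hydrolase FP-Rh probe lowers polarization; 0% = enzyme with DMSO and 100% = wells lacking LYPLA2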
LYPLA2 ABPP – LYPLA2 inhibitors in proteome, late-stage follow-up, gel-based competitive ABPP, fluorescence, assay provider | shares compounds with LYPLA2 counter | rhLYPLA2 in mouse brain proteome, gel ABPP FP-Rh | inhibition, % at 20 µM | 150 compounds, 30% hits;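 active = inhibition of LYPLA2 enzyme probe labeling above about 50%, limit read from the data; inactive = inhibition below that limit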;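 also: loss of FP-Rh probe labeling of the LYPLA2 gel band measured as band density; 0% = DMSO only control band and 100% = blank gel background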
* = called active by the depositor; . = not tested or not shown. Rows were chosen to be rich in hits. Some 1.7% of all compounds tested hit in one or more screens of this group.

SMILES	LYPLA1 counter	PAD4 inh	EBNA-1 inhibitor	LYPLA2 counter	ZTA DNA inh	GSTO1 inh	LYPLA2 conf	others
COP(=O)(c1ccc(N(C)C)cc1)C(O)c1ccccc1 (stereo not drawn)	0.0	-2.6	9.1	-2.6	-3.1	2.3	.
CC(=O)N1CCc2[nH]c3ccccc3c2C1	0.4	-2.4	-11.6	4.7	-6.5	-5.0	.
Cc1ccc(-n2cnn(-c3ccc([N+](=O)[O-])cc3[N+](=O)[O-])c2=O)cc1	1.7	-2.7	2.9	55.1*	-2.3	2.9	56.2*	LYPLA2 ABPP=46.0
COc1ccc(C(=O)O/N=C(\C)c2nccs2)cc1	10.2	0.5	0.5	30.3*	-3.9	-0.9	29.1*
CCC1(C)NC(C(=O)O)Cc2c1[nH]c1ccccc21 (stereo not drawn)	2.8	-2.5	0.8	2.6	8.3	-1.0	.
O=C(Nc1ccc(N2CCN(C(=O)c3ccco3)CC2)cc1)c1ccccc1Br	6.1	-1.5	2.4	33.7*	-7.7	-19.6	29.6*
Cc1cc(C(=O)N2CCN(Cc3ccc4c(c3)OCO4)CC2)on1	-2.1	2.2	-5.7	1.6	-5.4	9.5	.
CCCCN(C)CCN1C(=O)C2C(C(=O)Nc3ccc(C)cc3)C3C=CC2(O3)C1C(=O)NC1CCCCC1 (stereo not drawn)	-2.9	-5.6	-19.2	-2.9	-4.1	-2.1	.
Fc1ccccc1-c1csc(=Nc2cccnc2)n1CC1CCCO1 (stereo not drawn)	-0.4	1.4	0.8	-1.3	1.5	4.1	.
COCCCNC(=O)/C=C/c1ccc(Cl)cc1Cl	-1.6	3.5	5.0	-0.1	3.9	-5.9	.
C/C(=N/OC(=O)C1CC1)c1cc(-c2ccc(Cl)cc2)no1	4.5	-3.2	-3.2	37.4*	1.7	9.3	22.1
CC(=O)c1ccc(Nc2ccc([N+](=O)[O-])c3nonc23)cc1	-2.8	2.4	3.8	-2.4	6.4	14.6	.
Cc1cc2c(NC(=O)Nc3ccccc3)cccc2nn1	-5.1	-0.8	12.4	35.1*	16.5	12.7	36.0*
O=C(C1CCN(c2ncnc3c2nc2n3CCCCC2)CC1)N1CCN(c2ccc(F)cc2)CC1	2.2	-4.0	-6.9	40.2*	-4.1	1.1	32.0*
O=C1C=C(Nc2ccccc2)C(=O)c2ccccc21	-0.3	-12.4	-6.8	6.6	-11.2	32.1	.
O=C(CN1C(=O)S/C(=C\c2ccc(C(=O)O)cc2)C1=O)Nc1ccccc1	2.3	-5.5	-16.1	58.4*	-17.7	-17.9	66.7*	LYPLA2 ABPP=63.0*
O=C(Nc1cc(Sc2ccccn2)cc([N+](=O)[O-])c1)c1ccc([N+](=O)[O-])cc1	-13.2	-2.0	1.8	56.5*	7.3	9.2	13.4
CCC(C)Sc1ccc([C@H]2N[C@@](Cc3ccccc3)(C(=O)OC)[C@H]3C(=O)N(CC)C(=O)[C@@H]23)cc1 (stereo partly drawn)	4.2	2.9	9.0	-4.1	-18.7	10.8	.
COc1ccccc1NC(=O)CCCCCN1C(=O)c2cccc([N+](=O)[O-])c2C1=O	-2.0	0.0	-5.9	-2.6	3.9	-2.2	.
Cc1nc2ccccc2n1CCC(=O)O	0.8	-3.0	-0.5	3.9	1.1	3.8	.
Cc1cccc([N+](=O)[O-])c1NC(=O)COC(=O)c1nc2nccc(C)n2n1	-0.4	2.6	.	2.4	-4.7	.	.
Cc1ccc(OCC(=O)OCC(=O)c2ccccc2)cc1C	1.7	-0.8	2.8	29.1*	-2.7	-0.2	2.5
CC1CCCN(C(=O)c2ccc3c(c2)OCCO3)C1 (stereo not drawn)	-1.0	5.0	.	0.7	5.7	.	.
CC(=O)Nc1ccc(S(=O)(=O)NCCC(=O)NCc2ccncc2)cc1	1.2	-0.3	1.6	2.3	3.1	4.0	.
CC(=O)c1ccc(N2CCN(C(=O)CCCn3c(=S)[nH]c4cc5c(cc4c3=O)OCO5)CC2)cc1	11.4	-2.5	8.8	52.5*	6.0	4.3	50.9*	LYPLA2 ABPP=13.0
SMILES	LYPLA1 counter	PAD4 inh	EBNA-1 inhibitor	LYPLA2 counter	ZTA DNA inh	GSTO1 inh	LYPLA2 conf	others
CCn1c2ccccc2c2cc(NC(=O)COC(=O)c3ccccc3O)ccc21	-3.4	4.9	5.7	4.5	-6.1	3.7	.
COc1ccc(OC)c(-c2cc(C(=O)Nc3c(C)nn(Cc4ccccc4)c3C)no2)c1	12.3	-0.1	10.0	60.7*	-9.7	0.9	66.1*	LYPLA2 ABPP=64.0*
O=C(CSc1nnc(SCc2ccc(Cl)cc2)s1)N/N=C/c1c[nH]c2ccccc12	1.4	2.8	16.0	45.2*	17.6	25.1	58.4*
Cc1cccc(Nc2c([N+](=O)[O-])cc(C(=O)N3CC(=O)Nc4ccccc43)cc2[N+](=O)[O-])c1	-3.5	7.1	-3.4	32.1*	7.8	5.1	38.1*
Cc1n[nH]c(=S)n1/N=C/c1ccc(-c2ccccc2[N+](=O)[O-])o1	2.1	1.9	-6.4	1.5	5.1	-7.9	.
N#Cc1nc(-c2ccco2)oc1N1CCN(c2ccccc2)CC1	5.9	1.4	5.3	26.3*	-1.1	-0.5	17.2
Cc1ccc(C(=O)N2CC(=O)Nc3ccc(F)cc3C2c2ccccc2)cc1[N+](=O)[O-] (stereo not drawn)	-3.3	-5.0	-1.9	34.1*	-8.5	7.6	34.1*
O=[N+]([O-])c1cccc(-c2nnc3ccccn23)c1	-0.8	-6.0	0.2	-1.3	-4.4	7.7	.
CCOc1ccc(/C=N/NC(=O)CCC(=O)Nc2ccc(F)cc2)cc1	-2.8	-0.5	2.0	-2.7	-3.8	-4.9	.
COc1ccc(-c2cc(C3CCN(C(=O)OC(C)(C)C)CC3)[nH]n2)cc1	5.8	-0.5	0.3	26.6*	-3.1	8.3	17.8
O=C(N/N=C\c1ccccn1)c1cccc(C(=O)N/N=C\c2ccccn2)n1	-2.2	2.1	-2.4	27.9*	-2.3	-18.5	28.9*
O=C(COc1ccccc1[N+](=O)[O-])Nc1ccc(N2CCN(C(=O)c3cccs3)CC2)cc1	10.2	-2.4	-4.5	46.1*	10.9	-1.2	47.9*
COc1cccc(CNC(=O)COC(=O)C2CCN(c3ccc(C(F)(F)F)cn3)CC2)c1	0.8	3.0	.	4.0	-10.8	.	.
CCOC(=O)c1c(CC(C)C)csc1NC(=O)C(C)C	-3.4	-7.8	-2.8	-5.0	1.1	1.9	.
